Sampled rows, rich in hits. Any-hit rate of the full collection: about 1.2%.
Akt phos inh: blocks phosphorylation of Akt; Neuro2A IGF-stimulated pAkt S473 HTRF, 20 min; stronger effect = lower value; activity change, % for hits at 50 µM; actives 0.32% (n = 360,000); AID 651550; in the data active = activity change below about -80%; inconclusive = mostly about -51% to -80%; also: % is scaled to controls: 0 for no effect and ±100 for the full control effect
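Neuro2A cells in DMEM with 0.5% FBS, overnight at 37 deg C, given compound at single 50 µM final, then IGF (6 nM final) for 20 min at 37 deg C. Lysed; phospho-Akt Ser473 by HTRF after 24 h, 665/615 ratio.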
gsp antagonist: antagonists of gsp mutant (McCune-Albright syndrome); AID 624288; actives 0.4% (n = 340,000); gsp-mutant cells, cAMP HTRF, 30 min; Potency, µM (doses to about 76.9 µM), for inactives: at the top dose activity change, negative = inhibition, usual class: inhibitors; calls by dose curve; cell line not stated here;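 also: intracellular cAMP measured with PDE inhibitor Ro 20-1724 present during compound exposure; potency is read from the fitted curve at half-maximal effect; % is scaled to controls: 0 for no effect and ±100 for the full control effect; nearly all actives have a fitted effect of over 65% in size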
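HTRF cAMP read-out (cAMP-d2 plus anti-cAMP antibody-K in lysis buffer, 30 min RT). Before lysis, cells are exposed to compounds with […] for 30 min at 37C in DPBS containing Ca/Mg, BSA and Tween 20.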
RXFP1 antagonist: blocks the human relaxin receptor RXFP1 | Q9HBX9 | HEK293-RXFP1, relaxin-stimulated cAMP HTRF, 30 min; stronger effect = lower value | activity change, negative = inhibition, % at 57.5 µM | actives 0.59% (n = 350,000) | AID 1259400;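 active = activity change of -60% or lower, but not beyond a set lower limit; inconclusive = change between -60% and -40%, or beyond the set limit; inactive = change above -40%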; also: % is scaled to controls: 0 for no effect and ±100 for the full control effect
Target sequence (Q9HBX9 whole entry, looked up): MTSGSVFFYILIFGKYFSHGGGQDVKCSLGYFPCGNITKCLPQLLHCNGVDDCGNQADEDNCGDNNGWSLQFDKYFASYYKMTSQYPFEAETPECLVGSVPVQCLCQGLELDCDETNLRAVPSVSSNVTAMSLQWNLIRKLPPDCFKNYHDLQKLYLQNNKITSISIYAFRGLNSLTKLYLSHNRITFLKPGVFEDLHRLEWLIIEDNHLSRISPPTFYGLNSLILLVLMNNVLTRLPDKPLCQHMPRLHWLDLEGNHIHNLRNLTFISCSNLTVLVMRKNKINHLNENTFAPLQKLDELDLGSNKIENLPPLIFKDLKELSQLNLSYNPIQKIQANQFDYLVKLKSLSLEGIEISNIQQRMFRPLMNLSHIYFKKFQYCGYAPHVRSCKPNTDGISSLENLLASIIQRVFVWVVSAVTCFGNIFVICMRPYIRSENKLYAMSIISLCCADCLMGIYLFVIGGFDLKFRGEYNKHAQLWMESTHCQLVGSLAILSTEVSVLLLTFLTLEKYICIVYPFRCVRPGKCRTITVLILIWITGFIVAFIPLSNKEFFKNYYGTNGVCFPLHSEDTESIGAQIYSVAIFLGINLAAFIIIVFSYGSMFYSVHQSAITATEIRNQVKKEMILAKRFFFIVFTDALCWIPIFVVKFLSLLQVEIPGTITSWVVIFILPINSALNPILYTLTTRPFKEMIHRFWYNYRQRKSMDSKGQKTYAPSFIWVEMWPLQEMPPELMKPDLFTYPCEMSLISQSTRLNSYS
RXFP1 ag: RXFP1 (human) receptor agonism | Q9HBX9 | HEK293T-RXFP1 cAMP TR-FRET, 30 min; response scale: percent of porcine relaxin response, buffer zero | Potency, µM (titrated, usually from 57.5 µM), inactives show at the top dose activation, usual class: activators | actives 0.3% (n = 370,000) | AID 2676; active = well fitted activation curve with a large enough effect; inconclusive = small, poorly fitted or top-dose-only effect; also: potency is read from the fitted curve at half-maximal effect; % is scaled to controls: 0 for no effect and ±100 for the full control effect; nearly all actives have a fitted effect of over 60% in size
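HEK293 cells stably expressing RXFP1, treated 30 min at 37C with compounds plus PDE4 inhibitor Ro 20174; cAMP measured by HTRF TR-FRET. Normalized to buffer and 29 nM porcine relaxin; EC50 by Hill fit.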
gsp ag: activates gsp, the McCune-Albright syndrome mutation; gsp mutant cells, cAMP HTRF, 30 min; Potency, µM (titrated, usually from 76.9 µM), for inactives: at the top dose activation (cAMP increase), actives largely listed as activators; actives 0.13% (n = 340,000); AID 624287; active = well fitted activation curve with a large enough effect; inconclusive = small, poorly fitted or top-dose-only effect, or another doubt; inactive = no such curve, though single readings can be large or run the other way; cell line not stated here;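 also: phosphodiesterase inhibitor Ro 20-1724 added with compounds to block cAMP breakdown; potency is read from the fitted curve at half-maximal effect; nearly all actives have a fitted effect of over 60% in size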
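Cells in DMEM/10% FBS with G418 were pretreated with compounds in DMSO plus […] (300 uM stock) for 30 min at 37C. cAMP was measured by HTRF (cAMP-d2 plus anti-cAMP antibody-K) after 30 min at room temperature.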
Numbers without * were called inactive; i = inactive; ? = inconclusive; · = not tested or not shown; ! = not active in a repeat; [ ] = another dose, or the depositor's remark.

SMILES | Akt phos inh | gsp antagonist | RXFP1 antagonist | RXFP1 ag | gsp ag
Cc1ccc(Nc2nc3nonc3[nH]c2=O)cc1C | i | -22% | -13 | 0% | -23%
O=C(CN1C(=O)COc2ccc(S(=O)(=O)N3CCCCCC3)cc21)N1CCN(c2ccc(F)cc2)CC1 | · | · | · | -2% | ·
Cc1nc(-c2cccc(NC(=O)Nc3ccc([N+](=O)[O-])cc3)c2)no1 | · | · | · | 2% | ·
COc1cc(OC)c(NC(=O)c2nn(C)c3c2COc2ccccc2-3)cc1Cl | · | · | -10 | -5% | ·
CN(Cc1ccco1)S(=O)(=O)c1nnc(NC(=O)c2ccccc2Cl)s1 | i | ? | -10 | 11µM*! | ?
CCCOc1cccc(C(=O)Nc2cc(NC(=O)c3ccco3)ccc2OC)c1 | -107%* | -22% | -1 | 2% | 10%
COc1ccc(CNC(=O)C(C#N)c2nc3ccccc3nc2N2CCCC2)cc1 (centres undefined) | -84%* | -5% | -4 | 9% | 0%
COc1cc2c(cc1OC)C(COc1ccc3c(C)cc(=O)oc3c1)N(C(=O)Cc1ccc(F)cc1)CC2 (centres undefined) | · | · | -9 | 0% | ·
O=C(CCCCCn1c(=S)[nH]c2ccc(N3CCOCC3)cc2c1=O)NCc1ccccc1Cl | i | ? | -104* | ? | -1%[15.4 µM]
COc1ccc(NC(=O)Cn2c(=O)n(C(C)C)c(=O)c3oc4ccccc4c32)cc1Cl | · | · | 4 | 0% | ·
COc1ccc2cc(CCNC(=O)c3cc4ccccc4o3)c(=O)[nH]c2c1 | i | ? | -13 | -1% | 24%
Cc1cccc(NC(=O)c2oc3ccccc3c2NC(=O)Cc2coc3cc(C)cc(C)c23)c1 | · | · | -2 | 2% | ·
COc1ccc(CSCC(=O)Nc2ccc(S(=O)(=O)N3CCCCCC3)cc2)cc1 | i | -4% | 21 | 1% | -3%
CNC(=O)CN(CCN(CCN(CC(=O)[O-])CC(=O)NC)CC(=O)[O-])CC(=O)[O-].O.[Gd+3] | · | · | -11 | · | ·
CCn1ccc(C(=O)NC2=C(C#N)CCC2)n1 | -115%* | 4% | -3 | 0% | -13%
O=c1c2ccccc2[nH]c(=S)n1CCN1CCc2ccccc2C1 | i | -11% | -75* | 0% | 16%[15.4 µM]
CCc1ccc(CNC(=O)CCCn2nc(C)n3ccnc3c2=O)cc1 | i | 7% | -6 | ? | 16µM*
CCCCOc1ccc(CNC(=O)c2cc3n(n2)CCCN(Cc2ccc(C)cc2)C3=O)cc1 | · | · | -13 | -3% | ·
CCOC(=O)N1CCN(C(=O)CCS(=O)(=O)c2ccc3c(c2)CC(C)N3C(=O)CC)CC1 (centres undefined) | · | ? | -92* | 2% | 9%
O=C(Cn1nnc(-c2cccs2)n1)NCc1cccs1 | i | 12% | -6 | 1% | 2%[15.4 µM]
CCc1ccc(S(=O)(=O)c2c(C(=O)c3ccc(C)c(C)c3)cnc3ccccc23)cc1 | · | · | 6 | 0% | ·
Cc1ccc(Cl)c2c1=NC(=O)C=2c1[nH]c(=S)[nH]c1O | i | 17% | -109* | 0% | ?
COc1ccc2cc(C=O)ccc2c1 | · | · | -28 | · | ·
COc1cccc(Nc2sc(C(=O)c3ccc(F)cc3)c(N)c2C(=O)NCc2ccc(C)cc2)c1 | · | · | -10 | 2% | ·
COC(=O)N/N=C/c1ccc([N+](=O)[O-])o1 | -115%* | 1% | -1 | 0% | -30%
SMILES | Akt phos inh | gsp antagonist | RXFP1 antagonist | RXFP1 ag | gsp ag
c1ccc(OCc2nnc3sc(-c4cccs4)nn23)cc1 | i | 6% | -1 | 2% | 6%
CCOc1ccc(C(=O)c2cn(Cc3ccc(Cl)cc3)c3cc(OC)c(OC)cc3c2=O)cc1 | · | · | -22 | 0% | ·
Cc1ccc(-c2noc(CCC(=O)NCCCN3CCN(c4cccc(Cl)c4)CC3)n2)cc1 | i | 10%[15.4 µM] | -64* | 1% | 19%
CCCCCCCCCCn1c2c(c(=N)c3c1CCC3)CCC2 | i | 7% | -69* | 0% | -4%[15.4 µM]
COc1ccc(CC(=O)N2CCN(c3ccccn3)CC2)cc1OC | i | -3% | 2 | 2% | -4%
Nc1nonc1C(=O)NCCN=Cc1cc(Cc2ccccc2)cc(Br)c1O | i | -16% | -73* | 2% | 0%
Cc1ccccc1N(C(=O)c1snc(C(N)=O)c1N)C(C(=O)NCC1CCCO1)c1ccc(F)cc1 (centres undefined) | i | -15% | -90* | 1% | 10%[15.4 µM]
CCOC(=O)Cn1c(=NC(=O)c2nc3ccccc3s2)sc2cc(S(N)(=O)=O)ccc21 | i | 10µM* | -30 | 24% | -4%[15.4 µM]
CCn1c(-c2ccccc2Cl)nn(CC(=O)Nc2ccc(OC)cc2)c1=S | -106%* | -2% | -13 | 1% | 0%
Cc1cccc(C)c1NC(=O)c1ccc(-c2ccc(Cl)cc2Cl)o1 | -115%* | -22% | -17 | -1% | 0%
Cc1cccc(NC(=O)c2cc3c([nH]c4ccccc43)c(C)n2)c1C | i | 12% | -12 | 0% | -3%[15.4 µM]
O=C(CCC(=O)Nc1ccc(F)cc1)N/N=C/c1ccc(O)cc1O | i | 7% | 14 | 0% | ?
O=C(NCCc1ccccc1)c1cc(S(=O)(=O)N2CCOCC2)ccc1F | i | 1% | -4 | 0% | 28%
Cc1cc(C)c2c(N)c(C(=O)Nc3ncc(C)s3)sc2n1 | -94%* | 2% | 2 | 7% | 7%
Cc1cc(C)c(NC(=O)/C(=C/c2ccco2)c2ccccc2)c(C)c1 | i | 40µM* | -7 | 0% | -8%
CCC(=O)N1CCc2cc(Br)cc(S(=O)(=O)N3CCN(c4ccccc4OC)CC3)c21 | · | · | · | 2% | ·
COc1cc(CN2CC(=O)N(c3cccc(Cl)c3C)C2=S)cc(OC)c1OC | i | -7% | 1 | 0% | ?
O=C(CS(=O)(=O)c1nc(-c2ccc(Cl)cc2)cn1-c1ccccc1)Nc1ccc(F)cc1F | · | · | -64* | -3% | ·
COc1ccc(NC(=O)c2sc3nc(N4CCOCC4)c4c(c3c2N)CCCC4)cc1 | i | · | 4 | · | -10%
COc1cccc(NC(=O)CSc2nc3c(sc4ccccc43)c(=O)n2CCN(C)C)c1 | i | 4% | -64* | 4% | -1%[15.4 µM]
O=C(NNc1c2ccccc2nc2ccccc12)c1ccccc1O | i | ? | -27 | 0% | -11%
Cc1cc(NCCCn2ccnc2)n2nc(-c3ccc(F)cc3)cc2n1 | i | -4% | -12 | 2% | 23%
CSc1nc(C)c2c(n1)N(c1ccc(F)cc1)CC2 | -111%* | 23% | -6 | 6% | 3%
CCN(CC)C(=O)CSc1ncnc2sc(-c3ccccc3)cc12 | · | 40µM* | -29 | 3% | 6%
c1ccc(Cn2nnc3c(N4CCOCC4)ncnc32)cc1 | i | 10% | · | -1% | 6%
C[C@H]1CN([C@@H](C)CO)C(=O)c2cc(Br)cnc2O[C@H]1CN(C)C(=O)c1cnccn1 | i | · | 12 | · | 11µM*
CC(C)c1ccc(N(C(=O)c2snc(C(N)=O)c2N)C(C(=O)NCC2CCCO2)c2ccc(N(C)C)cc2)cc1 (centres undefined) | i | ? | -74* | ? | -1%[15.4 µM]
